Assay results from PMC8384837, “Expanding the binding specificity for RNA recognition by a PUF domain”.
Residue numbers refer to the chain shown, from its start.

Tests used:
Experiment in all cases: yeast three-hybrid, YBZ-1, SC-Leu-His + 0.5 mM 3-AT, 4 days
Conditions in all cases: tags: N-Gal4 AD-HA kept; label: inside an RPR1-promoter hybrid RNA with tandem MS2 sites; ssRNA
[1] = target: PUM1 PUF domain R4-FNM (Homo sapiens, UniProt Q14671 828-1176, N971F;H972N;Q975M)
Method in brief: (§1)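 Matching RNA elements and Pumilio-1 PUF domain libraries, randomized at the three base-contacting residues of every repeat, were co-expressed from a centromeric plasmid in strain YBZ-1 (LexA–MS2 coat fusion, HIS3 reporter). The repeat regions were PCR-amplified and Illumina-sequenced from cells grown four days on SC-Leu (input) or SC-Leu-His + 0.5 mM 3-AT (selection). The interaction score is the log change in variant frequency from input to selection. It is computed in log2, with a pseudocount of 1 for absent variants.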

[2] = target: PUM1 PUF domain R3-RPD (Homo sapiens, UniProt Q14671 828-1176, C935R;R936P;Q939D)
Method in brief: as §1

[3] = target: T1, PUM1 PUF domain R6-VFK (Homo sapiens, UniProt Q14671 828-1176, N1043V;Y1044F;Q1047K)
T1 sequence: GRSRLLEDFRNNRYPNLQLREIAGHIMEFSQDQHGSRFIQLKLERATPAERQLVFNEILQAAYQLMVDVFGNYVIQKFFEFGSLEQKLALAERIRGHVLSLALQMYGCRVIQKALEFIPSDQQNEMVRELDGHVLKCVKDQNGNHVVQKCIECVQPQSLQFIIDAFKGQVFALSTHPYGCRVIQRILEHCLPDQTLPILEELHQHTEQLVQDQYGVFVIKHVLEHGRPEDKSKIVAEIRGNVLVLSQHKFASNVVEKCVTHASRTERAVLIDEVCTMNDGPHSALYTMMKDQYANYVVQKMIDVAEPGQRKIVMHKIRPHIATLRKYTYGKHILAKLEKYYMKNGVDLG
Method in brief: as §1

[4] = target: PUM1 PUF domain R3-TRC (Homo sapiens, UniProt Q14671 828-1176, C935T;Q939C)
Method in brief: as §1

[5] = target: PUM1 PUF domain R5-LHD (Homo sapiens, UniProt Q14671 828-1176, C1007L;R1008H;Q1011D)
Method in brief: as §1

[6] = target: T2, PUM1 PUF domain R6-SFK (Homo sapiens, UniProt Q14671 828-1176, N1043S;Y1044F;Q1047K)
T2 sequence: T1 sequence with V216S
Method in brief: as §1

[7] = target: PUM1 PUF domain R3-LYI (Homo sapiens, UniProt Q14671 828-1176, C935L;R936Y;Q939I)
Method in brief: as §1

[8] = target: PUM1 PUF domain R4-RMQ (Homo sapiens, UniProt Q14671 828-1176, N971R;H972M)
Method in brief: as §1

[9] = target: PUM1 PUF domain R2-PFQ (Homo sapiens, UniProt Q14671 828-1176, N899P;Y900F)
Method in brief: as §1

[10] = target: PUM1 PUF domain R7-ISS (Homo sapiens, UniProt Q14671 828-1176, S1079I;N1080S;E1083S)
Method in brief: as §1

For “GGCUAGAACUAGUGGAUCCCCCGGCGCCCGGCGGCUCGAGCCCGGGUAAGUGUAUAUAGUCUGCAUGCCGCCGGGCGCCAUGCCUGCAGGUCGACUCUAGAAAACAUG”, which binding signal [1] is on record?
Its binding signal is 3.46 log2 enrichment (interaction score).

How did the binding signal [2] turn out when “GGCUAGAACUAGUGGAUCCCCCGGCGCCCGGCGGCUCGAGCCCGGGUAAGUGUAAUUAGUCUGCAUGCCGCCGGGCGCCAUGCCUGCAGGUCGACUCUAGAAAACAUG” was run?
The binding signal was 3.79 log2 enrichment (interaction score).

How did the binding signal [3] turn out when “GGCUAGAACUAGUGGAUCCCCCGGCGCCCGGCGGCUCGAGCCCGGGUAAGUGUAAAUAGUCUGCAUGCCGCCGGGCGCCAUGCCUGCAGGUCGACUCUAGAAAACAUG” was run?
Its binding signal is 3.04 log2 enrichment (interaction score).

And the binding signal [4]?
Its binding signal is 3.26 log2 enrichment (interaction score).

What about the binding signal [5] of the same sequence?
The binding signal was 3.18 log2 enrichment (interaction score).

And the binding signal [6]?
Its binding signal is 6.49 log2 enrichment (interaction score).

What about the binding signal [7] of the same sequence?
Its binding signal is 4.35 log2 enrichment (interaction score).

What about the binding signal [8] of the same sequence?
Its binding signal is 3.34 log2 enrichment (interaction score).

Which binding signal [9] does the source give for “GGCUAGAACUAGUGGAUCCCCCGGCGCCCGGCGGCUCGAGCCCGGGUAAGUGUAAAAAGUCUGCAUGCCGCCGGGCGCCAUGCCUGCAGGUCGACUCUAGAAAACAUG” here?
The binding signal was 4.24 log2 enrichment (interaction score).

How did the binding signal [4] turn out when “GGCUAGAACUAGUGGAUCCCCCGGCGCCCGGCGGCUCGAGCCCGGGUAAGUGUAAGUAGUCUGCAUGCCGCCGGGCGCCAUGCCUGCAGGUCGACUCUAGAAAACAUG” was run?
Its binding signal is 2.14 log2 enrichment (interaction score).

With “GGCUAGAACUAGUGGAUCCCCCGGCGCCCGGCGGCUCGAGCCCGGGUAAGUGUGAAUAGUCUGCAUGCCGCCGGGCGCCAUGCCUGCAGGUCGACUCUAGAAAACAUG” as the sequence, how does the binding signal [5] read?
Its binding signal is 2.82 log2 enrichment (interaction score).

“GGCUAGAACUAGUGGAUCCCCCGGCGCCCGGCGGCUCGAGCCCGGGUAAGUUUAAAUAGUCUGCAUGCCGCCGGGCGCCAUGCCUGCAGGUCGACUCUAGAAAACAUG” was tested. Which binding signal [10] did it give?
Its binding signal is 3.84 log2 enrichment (interaction score).

How did the binding signal [3] turn out when “GGCUAGAACUAGUGGAUCCCCCGGCGCCCGGCGGCUCGAGCCCGGGUAAGUGAAAAUAGUCUGCAUGCCGCCGGGCGCCAUGCCUGCAGGUCGACUCUAGAAAACAUG” was run?
Its binding signal is 8.43 log2 enrichment (interaction score).

How did the binding signal [3] turn out when “GGCUAGAACUAGUGGAUCCCCCGGCGCCCGGCGGCUCGAGCCCGGGUAAGUGCAAAUAGUCUGCAUGCCGCCGGGCGCCAUGCCUGCAGGUCGACUCUAGAAAACAUG” was run?
The binding signal was 1.94 log2 enrichment (interaction score).

For “GGCUAGAACUAGUGGAUCCCCCGGCGCCCGGCGGCUCGAGCCCGGGUAAGUGUACAUAGUCUGCAUGCCGCCGGGCGCCAUGCCUGCAGGUCGACUCUAGAAAACAUG”, which binding signal [1] is on record?
The binding signal was 2.87 log2 enrichment (interaction score).
